Test results: article PMC5540273 (PLoS ONE, 2017)

Experiments:
Conditions in all cases: concentration: 1 μM, replicates: in singlicate; n = 1
PRKX = test system: PRKX
PRP4 = test system: PRP4
PYK2 = test system: T1, PYK2
T1 construct: gene PTK2B

QSK = test system: QSK
RAF1 = test system: RAF1
RET = test system: RET
RIOK1 = test system: RIOK1
RIOK2 = test system: RIOK2
RIOK3 = test system: RIOK3
RIPK1 = test system: RIPK1
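Note: KINOMEscan kinase panel screen.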

Which “%Inh” value (PRKX) does the source give for `COc1cc(Nc2ccnc3ccc(C(F)(F)F)cc23)cc(OC)c1OC` [GW577382] here?
Its value is 15%.

And the “%Inh” value (PRP4)?
The value was 27%.

And the “%Inh” value (PYK2)?
The value was 0%.

What about the “%Inh” value (QSK) of the same compound?
Its value is 22%.

And the “%Inh” value (RAF1)?
The value was 20%.

And the “%Inh” value (RET)?
The value was 9%.

What about the “%Inh” value (RIOK1) of the same compound?
The value was 11%.

What about the “%Inh” value (RIOK2) of the same compound?
The value was 15%.

What about the “%Inh” value (RIOK3) of the same compound?
Its value is 0%.

And the “%Inh” value (RIPK1)?
The value was 15%.

For `OCCCNc1nccc(-c2c(-c3cccc(C(F)(F)F)c3)nn3cc(C(F)(F)F)ccc23)n1` [GW630813], which “%Inh” value (PRKX) is on record?
The value was 0%.

And the “%Inh” value (PRP4)?
The value was 17%.

What about the “%Inh” value (PYK2) of the same compound?
The value was 5%.

And the “%Inh” value (QSK)?
The value was 0%.

What about the “%Inh” value (RAF1) of the same compound?
The value was 0%.

What about the “%Inh” value (RET) of the same compound?
The value was 11%.

What about the “%Inh” value (RIOK1) of the same compound?
The value was 38%.

And the “%Inh” value (RIOK2)?
The value was 0%.

What about the “%Inh” value (RIOK3) of the same compound?
The value was 14%.

And the “%Inh” value (RIPK1)?
Its value is 0%.

Which “%Inh” value (PRKX) does the source give for `COc1ccc(Nc2nccc(N3CCC(NS(=O)(=O)c4ccc(NC(C)=O)cc4)C3)n2)cc1` (stereo not drawn) [GSK1379729] here?
The value was 2%.

What about the “%Inh” value (PRP4) of the same compound?
Its value is 14%.

What about the “%Inh” value (PYK2) of the same compound?
Its value is 0%.

And the “%Inh” value (QSK)?
Its value is 11%.

What about the “%Inh” value (RAF1) of the same compound?
The value was 18%.

What about the “%Inh” value (RET) of the same compound?
The value was 28%.

And the “%Inh” value (RIOK1)?
The value was 38%.

And the “%Inh” value (RIOK2)?
Its value is 9%.

What about the “%Inh” value (RIOK3) of the same compound?
The value was 29%.

And the “%Inh” value (RIPK1)?
The value was 28%.

With `CCC(=O)c1c(-c2ccccc2)c2cc(Cl)ccc2c(=O)n1Cc1cc(S(C)(=O)=O)n(CC(F)F)n1` as the compound, how does the “%Inh” value (PRKX) read?
The value was 1%.

What about the “%Inh” value (PRP4) of the same compound?
The value was 6%.

What about the “%Inh” value (PYK2) of the same compound?
Its value is 0%.

What about the “%Inh” value (QSK) of the same compound?
The value was 0%.

What about the “%Inh” value (RAF1) of the same compound?
Its value is 6%.

And the “%Inh” value (RET)?
Its value is 0%.

What about the “%Inh” value (RIOK1) of the same compound?
The value was 0%.

And the “%Inh” value (RIOK2)?
The value was 13%.

What about the “%Inh” value (RIOK3) of the same compound?
The value was 25%.

What about the “%Inh” value (RIPK1) of the same compound?
Its value is 1%.

Which results are given for `FC(F)(F)c1ccc(-c2ncn(CCCN3CCOCC3)c2-c2ccncc2)cc1` [SB-217780]?
%Inh (PRKX): 14%; %Inh (PRP4): 0%; %Inh (PYK2): 34%; %Inh (QSK): 0%; %Inh (RAF1): 0%; %Inh (RET): 20%; %Inh (RIOK1): 47%; %Inh (RIOK2): 5%; %Inh (RIOK3): 50%; %Inh (RIPK1): 0%

What does the source list for `COc1ccc(-c2cc3c(C)nc(N)nc3n([C@H]3CC[C@H](O)CC3)c2=O)cn1`?
%Inh (PRKX): 0%; %Inh (PRP4): 0%; %Inh (PYK2): 0%; %Inh (QSK): 0%; %Inh (RAF1): 0%; %Inh (RET): 0%; %Inh (RIOK1): 0%; %Inh (RIOK2): 0%; %Inh (RIOK3): 0%; %Inh (RIPK1): 0%

What does the source list for `O=C1NC(=O)C(c2ccccc2)=C1Nc1cccc(O)c1` [SB-390534]?
%Inh (PRKX): 0%; %Inh (PRP4): 0%; %Inh (PYK2): 12%; %Inh (QSK): 9%; %Inh (RAF1): 13%; %Inh (RET): 0%; %Inh (RIOK1): 0%; %Inh (RIOK2): 0%; %Inh (RIOK3): 0%; %Inh (RIPK1): 0%

Which “%Inh” value (PRKX) does the source give for `COc1cc(Nc2nccc(N3CCC(NC(=O)C4COc5ccccc5O4)C3)n2)cc(OC)c1OC` (stereo not drawn) [GSK1379761] here?
Its value is 15%.

And the “%Inh” value (PRP4)?
Its value is 32%.

And the “%Inh” value (PYK2)?
Its value is 18%.

And the “%Inh” value (QSK)?
Its value is 2%.

What about the “%Inh” value (RAF1) of the same compound?
The value was 7%.

And the “%Inh” value (RET)?
The value was 2%.

What about the “%Inh” value (RIOK1) of the same compound?
Its value is 66%.

And the “%Inh” value (RIOK2)?
The value was 0%.

What about the “%Inh” value (RIOK3) of the same compound?
The value was 43%.

What about the “%Inh” value (RIPK1) of the same compound?
The value was 7%.

Which results are given for `CCS(=O)c1ccc(-c2coc3ccc(-c4nnc(C)o4)cc23)cc1` (stereo not drawn)?
%Inh (PRKX): 0%; %Inh (PRP4): 21%; %Inh (PYK2): 0%; %Inh (QSK): 0%; %Inh (RAF1): 0%; %Inh (RET): 0%; %Inh (RIOK1): 0%; %Inh (RIOK2): 15%; %Inh (RIOK3): 0%; %Inh (RIPK1): 1%

For `COc1cc2nccc(Nc3cccc(Oc4ccccc4)c3)c2cc1OC.Cl` [GW284543], which “%Inh” value (PRKX) is on record?
Its value is 22%.

And the “%Inh” value (PRP4)?
Its value is 19%.

And the “%Inh” value (PYK2)?
Its value is 0%.

What about the “%Inh” value (QSK) of the same compound?
The value was 5%.

What about the “%Inh” value (RAF1) of the same compound?
The value was 5%.

What about the “%Inh” value (RET) of the same compound?
Its value is 25%.

And the “%Inh” value (RIOK1)?
Its value is 21%.

And the “%Inh” value (RIOK2)?
Its value is 0%.

What about the “%Inh” value (RIOK3) of the same compound?
The value was 4%.

And the “%Inh” value (RIPK1)?
The value was 0%.

For `COc1ccc(CNC(=O)NC2CCN(c3ccnc(Nc4ccc(F)cc4)n3)C2)cc1` (stereo not drawn) [GSK1379706], which “%Inh” value (PRKX) is on record?
The value was 18%.

What about the “%Inh” value (PRP4) of the same compound?
The value was 47%.

And the “%Inh” value (PYK2)?
The value was 1%.

And the “%Inh” value (QSK)?
The value was 0%.

And the “%Inh” value (RAF1)?
The value was 6%.

What about the “%Inh” value (RET) of the same compound?
Its value is 21%.

And the “%Inh” value (RIOK1)?
The value was 8%.

And the “%Inh” value (RIOK2)?
The value was 0%.

And the “%Inh” value (RIOK3)?
Its value is 0%.

And the “%Inh” value (RIPK1)?
The value was 0%.

How did the “%Inh” value (PRKX) turn out when `CCC(=O)c1c(-c2ccccc2)c2cc(Cl)ccc2c(=O)n1Cc1ccc(C(=O)O)cc1` was run?
Its value is 0%.

What about the “%Inh” value (PRP4) of the same compound?
Its value is 0%.

And the “%Inh” value (PYK2)?
The value was 0%.

What about the “%Inh” value (QSK) of the same compound?
The value was 0%.

And the “%Inh” value (RAF1)?
The value was 26%.

What about the “%Inh” value (RET) of the same compound?
The value was 0%.

What about the “%Inh” value (RIOK1) of the same compound?
Its value is 6%.

And the “%Inh” value (RIOK2)?
The value was 0%.

What about the “%Inh” value (RIOK3) of the same compound?
The value was 23%.

And the “%Inh” value (RIPK1)?
The value was 0%.

For `COC(=O)c1c(-c2ccccc2)c2cc(Br)ccc2c(=O)n1Cc1ccc(NC(=O)CCC(=O)O)cc1`, which “%Inh” value (PRKX) is on record?
Its value is 10%.

What about the “%Inh” value (PRP4) of the same compound?
Its value is 0%.

And the “%Inh” value (PYK2)?
The value was 16%.

What about the “%Inh” value (QSK) of the same compound?
Its value is 0%.

What about the “%Inh” value (RAF1) of the same compound?
The value was 14%.

What about the “%Inh” value (RET) of the same compound?
The value was 5%.

And the “%Inh” value (RIOK1)?
The value was 0%.

And the “%Inh” value (RIOK2)?
Its value is 0%.

And the “%Inh” value (RIOK3)?
Its value is 0%.

And the “%Inh” value (RIPK1)?
Its value is 0%.

What does the source list for `Cc1nnc(-c2ccc3ncn(-c4ccc(S(C)=O)cc4)c3c2)o1` (stereo not drawn)?
%Inh (PRKX): 3%; %Inh (PRP4): 0%; %Inh (PYK2): 12%; %Inh (QSK): 0%; %Inh (RAF1): 0%; %Inh (RET): 7%; %Inh (RIOK1): 6%; %Inh (RIOK2): 11%; %Inh (RIOK3): 20%; %Inh (RIPK1): 4%

For `Nc1ncnc2c1ncn2-c1cccc(F)c1` [SKF-97560], which “%Inh” value (PRKX) is on record?
The value was 0%.

And the “%Inh” value (PRP4)?
Its value is 0%.

And the “%Inh” value (PYK2)?
Its value is 6%.

And the “%Inh” value (QSK)?
Its value is 13%.

And the “%Inh” value (RAF1)?
Its value is 14%.

And the “%Inh” value (RET)?
Its value is 1%.

What about the “%Inh” value (RIOK1) of the same compound?
The value was 38%.

And the “%Inh” value (RIOK2)?
The value was 19%.

What about the “%Inh” value (RIOK3) of the same compound?
Its value is 49%.

And the “%Inh” value (RIPK1)?
The value was 22%.

`COc1cc(OC)cc(-c2cc3cnc(N)nc3nc2NC(=O)NC(C)(C)C)c1` was tested. Which “%Inh” value (PRKX) did it give?
Its value is 5%.

And the “%Inh” value (PRP4)?
The value was 0%.

And the “%Inh” value (PYK2)?
Its value is 4%.

What about the “%Inh” value (QSK) of the same compound?
The value was 0%.

What about the “%Inh” value (RAF1) of the same compound?
Its value is 0%.

What about the “%Inh” value (RET) of the same compound?
The value was 32%.

What about the “%Inh” value (RIOK1) of the same compound?
The value was 8%.

And the “%Inh” value (RIOK2)?
The value was 0%.

What about the “%Inh” value (RIOK3) of the same compound?
Its value is 45%.

And the “%Inh” value (RIPK1)?
Its value is 0%.

For `Nc1ncnc2c1ncn2-c1cccc2ccccc12` [SKF-97184], which “%Inh” value (PRKX) is on record?
The value was 0%.

And the “%Inh” value (PRP4)?
Its value is 0%.

What about the “%Inh” value (PYK2) of the same compound?
The value was 4%.

And the “%Inh” value (QSK)?
Its value is 6%.

And the “%Inh” value (RAF1)?
The value was 0%.

And the “%Inh” value (RET)?
The value was 0%.

And the “%Inh” value (RIOK1)?
The value was 7%.

And the “%Inh” value (RIOK2)?
Its value is 0%.

What about the “%Inh” value (RIOK3) of the same compound?
Its value is 5%.

And the “%Inh” value (RIPK1)?
Its value is 0%.

Which results are given for `Cc1ccccc1COc1cc(-n2cnc3cc(Cl)ccc32)sc1C(N)=O` [GW813349]?
%Inh (PRKX): 0%; %Inh (PRP4): 19%; %Inh (PYK2): 4%; %Inh (QSK): 0%; %Inh (RAF1): 0%; %Inh (RET): 7%; %Inh (RIOK1): 23%; %Inh (RIOK2): 27%; %Inh (RIOK3): 13%; %Inh (RIPK1): 16%
